Source: PubChem BioAssay (NCI)
Compounds without any hit were thinned out: in the full panel of roughly 83,000, 20% have a hit.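 Single-dose data. Exposure time 48 hours. Values below 10 considered active.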 The source made the active and inactive calls.

How the values were obtained:
Test in all cases: NCI-60 one-dose screen, 48 h (100 = growth as untreated, 0 = no growth, -100 = all killed)
Conditions in all cases: 10 µM unless noted
HCT-15 colon = test system: HCT-15 colon
HT29 colon = test system: HT29 colon
SNB-75 CNS = test system: SNB-75 CNS
SNB-19 CNS = test system: SNB-19 CNS
U251 CNS = test system: U251 CNS
PC-3 prostate = test system: PC-3 prostate
SK-MEL-5 melanoma = test system: SK-MEL-5 melanoma
UACC-62 melanoma = test system: UACC-62 melanoma
LOX IMVI melanoma = test system: LOX IMVI melanoma
SK-MEL-28 melanoma = test system: SK-MEL-28 melanoma

Measured: growth

Cc1cccc(CN(Nc2ccccc2)c2ccccc2)n1
inactive: HCT-15 colon 92.1% | HT29 colon 96.3% | SNB-75 CNS 93.1% | SNB-19 CNS 106% | U251 CNS 91.4% | PC-3 prostate 85.7% | SK-MEL-5 melanoma 97.9% | UACC-62 melanoma 96.3% | LOX IMVI melanoma 98.5% | SK-MEL-28 melanoma 98.7%

COc1cccc(/C=C2\CCc3ccccc3C2=O)c1
inactive: HCT-15 colon 87.2% | HT29 colon 77.1% | SNB-75 CNS 97.4% | SNB-19 CNS 75.7% | U251 CNS 83.2% | PC-3 prostate 83.4% | SK-MEL-5 melanoma 76.8% | UACC-62 melanoma 80.1% | LOX IMVI melanoma 80.2% | SK-MEL-28 melanoma 118%

COC(=O)c1cc(-c2ccc(OC)c(OC)c2)[nH]c1N/N=C/c1c(Cl)cccc1Cl
active: SNB-75 CNS 4.55%
inactive: HCT-15 colon 28.4% | HT29 colon 13.7% | SNB-19 CNS 36.1% | U251 CNS 30.2% | PC-3 prostate 26.3% | SK-MEL-5 melanoma 12.7% | UACC-62 melanoma 38.2% | LOX IMVI melanoma 39.3% | SK-MEL-28 melanoma 56.4%

COC(=O)[C@@H](Cc1c[nH]c2ccccc12)NC[C@@H](O)CN1C(=O)/C(=C\c2cc(OC)c(OC)c(OC)c2)c2ccccc21
inactive: HCT-15 colon 53.9% | HT29 colon 40.9% | SNB-75 CNS 58.3% | SNB-19 CNS 66.2% | U251 CNS 55.6% | PC-3 prostate 46.2% | SK-MEL-5 melanoma 59.8% | UACC-62 melanoma 49.8% | LOX IMVI melanoma 50.9% | SK-MEL-28 melanoma 85.5%

CCCCC#Cc1c(I)n(C2OC(CO[Si](C)(C)C(C)(C)C)C3OC(C)(C)OC32)c(=O)[nH]c1=O (stereo not given)
inactive: HCT-15 colon 68.2% | HT29 colon 69.3% | SNB-75 CNS 85.5% | SNB-19 CNS 97.6% | U251 CNS 82.6% | PC-3 prostate 84.4% | SK-MEL-5 melanoma 90.4% | UACC-62 melanoma 81% | LOX IMVI melanoma 19.3% | SK-MEL-28 melanoma 68.9%

COc1ccccc1/C=C/C1=C(C)CCC(c2ccccc2OC)C1C (stereo not given)
inactive: SNB-75 CNS 42.2% | SNB-19 CNS 19.6% | U251 CNS 15.4% | UACC-62 melanoma 10% | SK-MEL-28 melanoma 49.8%
active: HCT-15 colon 9.57% | HT29 colon 5.56% | PC-3 prostate -33.2% | SK-MEL-5 melanoma -13.3% | LOX IMVI melanoma 7.24%

CCNc1nc(-c2ccc(Cl)c(OC)c2)c(-c2ccnc(NCCNS(=O)(=O)c3ccc(Cl)cc3)n2)s1
active: HT29 colon 5.01% | PC-3 prostate 9.83%
inactive: HCT-15 colon 16.7% | SNB-75 CNS 46.1% | SNB-19 CNS 34.2% | U251 CNS 17.3% | SK-MEL-5 melanoma 13.5% | UACC-62 melanoma 24.6% | LOX IMVI melanoma 13.9% | SK-MEL-28 melanoma 32.3%

Cc1nc2sc(C(=O)Nc3ccccc3)c(N)c2cc1C(O)c1ccccc1 (stereo not given)
inactive: HT29 colon 11.9% | SNB-75 CNS 36.9% | SNB-19 CNS 23.5% | U251 CNS 16.9% | PC-3 prostate 21.6% | UACC-62 melanoma 34.6% | LOX IMVI melanoma 26.9% | SK-MEL-28 melanoma 65.7%
active: HCT-15 colon 9.11% | SK-MEL-5 melanoma 4.19%

C#CCOc1cccc(Nc2ncnc3c(NC(=O)CCl)cccc23)c1
inactive: SNB-75 CNS 74.8% | SNB-19 CNS 20.1% | UACC-62 melanoma 21.8% | SK-MEL-28 melanoma 75%
active: HCT-15 colon -37.9% | HT29 colon -77.1% | U251 CNS -69.2% | PC-3 prostate 2.88% | SK-MEL-5 melanoma -89.2% | LOX IMVI melanoma -79.7%

O=c1n(C2OC(CO)C(O)C2O)ccc2nccn12 (stereo not given)
inactive: HCT-15 colon 105% | HT29 colon 108% | SNB-75 CNS 95.5% | SNB-19 CNS 114% | U251 CNS 99% | PC-3 prostate 104% | SK-MEL-5 melanoma 114% | UACC-62 melanoma 111% | LOX IMVI melanoma 111% | SK-MEL-28 melanoma 113%

Cc1[nH]c(C2CC(c3ccc(C(F)(F)F)c(F)c3)=NN2C)c(C)c1C(=O)NCC(F)(F)F (stereo not given)
inactive: HCT-15 colon 92.2% | HT29 colon 102% | SNB-75 CNS 96.9% | SNB-19 CNS 91.9% | U251 CNS 96.8% | PC-3 prostate 98.1% | SK-MEL-5 melanoma 93.6% | UACC-62 melanoma 82.3% | LOX IMVI melanoma 93.1% | SK-MEL-28 melanoma 101%

O=c1c(Cc2ccc(F)cc2)cc(-c2ccccc2)nn1C/C(=N/O)c1ccccc1
inactive: HCT-15 colon 44.5% | HT29 colon 20.3% | SNB-75 CNS 57.8% | SNB-19 CNS 58.3% | U251 CNS 34.5% | PC-3 prostate 25.9% | SK-MEL-5 melanoma 36.6% | UACC-62 melanoma 33.6% | LOX IMVI melanoma 53.1% | SK-MEL-28 melanoma 62%

CCCCCCCCOC(=O)c1c(C)[nH]c(/C=C2\N=C(c3ccc[nH]3)C=C2OC)c1C
active: HCT-15 colon 1.19% | HT29 colon -11.2% | SNB-75 CNS -20.8% | U251 CNS -8.43% | SK-MEL-5 melanoma -99.2% | UACC-62 melanoma -25.7% | LOX IMVI melanoma -44.9% | SK-MEL-28 melanoma -12.5%
inactive: SNB-19 CNS 25.4% | PC-3 prostate 18%

COC(=O)c1c(C(=O)OC)c2ccc3c4ncccc4ccc3n2c1C(=O)c1ccc(C)cc1
inactive: HCT-15 colon 91.1% | HT29 colon 95.1% | SNB-75 CNS 95.2% | SNB-19 CNS 98.1% | U251 CNS 98.9% | PC-3 prostate 86.6% | SK-MEL-5 melanoma 83.7% | UACC-62 melanoma 84.8% | LOX IMVI melanoma 88% | SK-MEL-28 melanoma 95.1%
